From PubChem
An excerpt weighted towards active compounds, which were near 0.83% of everything screened.
Gli-Sufu block – blocks Gli-Sufu signaling in a luciferase reporter; Sufu-KO-LIGHT fibroblasts, Gli luciferase reporter luminescence; inhibition, % at 5 µM; 340,000 tested, 0.74% active; AID 588413;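 active = inhibition above about 55%, limit read from the data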
LRH-1 inv ag – suppresses constitutive activity of human LRH-1; HEK293T StAR-luciferase reporter, LRH-1 transfected, 24 h; AID 602396; 360,000 tested, 0.13% active; inhibition, % at 3.6 µM;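 active = inhibition above the mean inhibition of all tested compounds plus 3 SD, cut at about 73% in these data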
SRC2 inh – human SRC2 (NCOA2) inhibition | AID 651957 | 370,000 tested, 0.17% active | HEK293 GAL4-SRC2 luciferase reporter, luminescence | inhibition, % at 9 µM | Q15596;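 active = inhibition above the mean inhibition of all tested compounds plus 3 SD, set per campaign, cut at about 52% in these data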
NCOA1 inh – inhibits human SRC1 coactivator | HEK293 GAL4-SRC1 luciferase reporter, luminescence | inhibition, % at 3.6 µM | 360,000 tested, 0.12% active | AID 588354;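 active = inhibition above the campaign mean plus 3 SD, with each screening campaign given its own cutoff, cut at about 60% in these data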
SRC3 inh – inhibits human SRC3 coactivator | inhibition, % at 3.6 µM | 360,000 tested, 0.17% active | HEK293 GAL4-SRC3 luciferase reporter, luminescence | Q9Y6Q9;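 active = inhibition above a per-campaign cutoff, the mean of all compounds plus 3 SD, cut at about 60% in these data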;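 also: higher means less SRC3-driven luciferase light from the GAL4 reporter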
Gli antag conf – Gli-SUFU antagonism confirmation, single concentration; shares compounds with Gli-Sufu block; Sufu-KO-LIGHT cells, Gli luciferase reporter, luminescence; inhibition, % at 5 µM; 2,500 tested, 40% active; AID 602428;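 active = mean inhibition at 5 µM reaching about 45%, limit read from the data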
Gli cytotox – cytotoxicity counter-screen for Gli-SUFU antagonists; 2,500 tested, 32% active; shares compounds with Gli-Sufu block; AID 651994; cytotoxicity, % at 5 µM; Sufu-KO-LIGHT cells cytotoxicity, ATP luminescence;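 active = mean cytotoxicity at 5 µM above about 25%, limit read from the data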;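 also: cells exposed to compound overnight for roughly 16 to 18 hours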
Wnt3a cs – Wnt3a reporter inhibition counter-screen; 2,500 tested, 20% active; inhibition, % at 6.25 µM; Wnt-LIGHT cells, Wnt3a-driven luciferase reporter, luminescence; AID 651995; shares compounds with Gli-Sufu block;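 active = mean inhibition above about 25%, limit read from the data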
Numbers stand for hits; . = inactive; / = no result shown; ! = not active in a repeat.

SMILES | Gli-Sufu block | LRH-1 inv ag | SRC2 inh | NCOA1 inh | SRC3 inh | Gli antag conf | Gli cytotox | Wnt3a cs
Cc1ncc(CO)c(/C=N/NC(=O)c2cc(Br)ccc2O)c1O | 96 | . | . | . | . | . | . | .
O=C(Nc1cccc(S(=O)(=O)Nc2ccc(Cl)cc2)c1)c1ccc(Cl)nc1 | 68 | . | . | . | . | 64 | 39 | .
CC1=NCCN1S(=O)(=O)c1cc(Cl)ccc1Cl | 56 | . | . | . | . | . | . | .
C#CCCCN([C@@H](CC(C)C)C(=O)OC)S(=O)(=O)c1ccc(F)cc1Br | / | / | . | / | / | / | / | /
COc1cc2ccccc2nn1 | . | . | . | . | . | / | / | /
C[C@@H](N)P(=O)(O)C[C@H](Cc1ccccc1)C(=O)O | / | / | . | / | / | / | / | /
Cc1onc(-c2ccccc2)c1C(=O)NC(=S)NNC(=O)c1ccc(O)cc1 | . | . | . | . | . | / | / | /
CCCOc1cccc(-c2cc(C(=O)N/N=C/c3ccccn3)c3ccccc3n2)c1 | . | . | . | . | . | / | / | /
O=C(c1cc(F)ccc1F)N1CCC(Oc2cccnc2)CC1 | / | / | . | / | / | / | / | /
COCC1CCN(C(=O)c2cc(COc3cccc4cnccc34)on2)CC1 | . | . | . | . | . | / | / | /
COC(=O)C1CN(C2CC2)CCS(=O)(=O)N1Cc1cn(Cc2ccc(Cl)cc2)nn1 (stereo not drawn) | / | / | . | / | / | / | / | /
O=C(O)c1ccc(N/N=C/c2ccc(C(F)(F)F)cc2)cc1 | . | . | . | . | . | / | / | /
CC1CCC(C(C)C)C(OC(=O)Cn2c(-c3ccc(Br)cc3)[n+](C)c3ccccc32)C1 (stereo not drawn) | 70! | . | . | . | . | 70 | 41 | .
Cc1ccc(-c2c[n+]3c(n2-c2ccccc2)CCC3)cc1 | 80.1 | . | . | . | . | 82.8 | 34.4 | 36.3
CCN1CCN(c2oc(-c3ccccc3C)nc2S(=O)(=O)c2ccccc2)CC1 | . | . | . | . | . | . | . | .
CN(C)c1ccc(C(=O)NC2CCCCN(Cc3ccc(Cl)cc3)C2=O)cc1 (stereo not drawn) | / | / | . | / | / | / | / | /
O=C(c1ccc(=O)[nH]c1)N1CCN(S(=O)(=O)c2ccccc2)CC1 | . | . | . | . | . | / | / | /
CCOc1ccc(-n2c(SCC(=O)Nc3ccc(S(=O)(=O)Nc4cc(C)nc(C)n4)cc3)nnc2-c2ccc(C)cc2)cc1 | / | / | . | / | / | / | / | /
COc1ccc(/C=C/C(=O)c2cc(F)ccc2OC(=O)c2ccccc2)cc1OC | . | . | . | . | . | 60 | 49 | .
COc1cc(CN(C)CC2CCCN(CCc3ccc(F)cc3)C2)c(Cl)cc1O (stereo not drawn) | 55 | . | . | . | . | . | . | .
COc1cccc(-c2nc(CS(=O)(=O)CC(=O)NCCN3CCOCC3)c(C)o2)c1 | 77 | . | . | . | . | . | . | .
COc1ccc(-c2cn(-c3ccc(Br)cc3)c3[n+]2CCS3)cc1 | 74 | . | . | . | . | 76 | . | 61
CC(C)CN1CN2Cc3ccccc3C2CS1(=O)=O (stereo not drawn) | / | / | . | / | / | / | / | /
CCC(C)[C@@H](C(=O)OC)N(Cc1cn(Cc2ccccc2)nn1)S(=O)(=O)c1ccccc1Br (stereo partly drawn) | / | / | . | / | / | / | / | /
COc1ccccc1NC(=O)CSCC(=O)N1c2ccccc2CCc2ccccc21 | . | . | . | . | . | / | / | /
SMILES | Gli-Sufu block | LRH-1 inv ag | SRC2 inh | NCOA1 inh | SRC3 inh | Gli antag conf | Gli cytotox | Wnt3a cs
COc1ccc(CNC(=O)CCCn2ccc3cc(S(=O)(=O)N4CCCC4)ccc32)cc1 | 59 | . | . | . | . | . | 27 | .
CCOC(=O)NC[C@@]1(C(=O)OC)CC(=O)N(Cc2ccc(Cl)cc2)[C@@H]1c1ccc(OC)cc1 | / | / | . | / | / | / | / | /
CCOC(=O)N1CCN(C(=O)Cn2ncc3ccccc32)CC1 | . | . | . | . | . | / | / | /
CCN=c1scc(-c2ccc(F)cc2)n1/N=C/c1ccccn1 | . | . | . | . | . | / | / | /
CC(=O)NC(c1ccc(C(C)C)cc1)c1ccc2cccnc2c1O (stereo not drawn) | 90.0 | 89.7 | . | 68.4 | 81.5 | 83.0 | 50.0 | 73.5
C#CCNC(=O)C[C@H]1C[C@@]2(C(=O)OC)C(=C[C@H](COCc3ccccc3)O[C@@H]2C)N(CCCCCCCC)C1=O | / | / | . | / | / | / | / | /
CC1CN(S(=O)(=O)c2ccc(C(=O)Nc3nc(-c4cc5ccccc5o4)cs3)cc2)CC(C)O1 (stereo not drawn) | 75 | . | . | . | . | 79 | . | 30
CC(C)(CO)NCC(O)Cn1cc(C=O)c2ccccc21 (stereo not drawn) | . | . | . | . | . | . | . | .
CCOC(=O)C(NCc1ccccn1)(NC(=O)c1cccnc1)C(F)(F)F (stereo not drawn) | 96 | . | . | . | . | . | . | .
CS(=O)(=O)N1CCCC(C(=O)N2CCc3ccccc3C2)C1 (stereo not drawn) | . | . | . | . | . | . | . | .
C=CCN(Cc1ccc2c(c1)OCO2)C(C#CC1CC1)C(C)C (stereo not drawn) | / | / | . | / | / | / | / | /
COCCN(Cc1cc2c(C)cc(C)cc2nc1Cl)C(=O)c1ccccc1F | 57.9 | . | . | . | . | . | . | .
CC(=O)c1c(C)[nH]c(C(=O)OCC(=O)Nc2ccc(C)cc2[N+](=O)[O-])c1C | 77 | . | . | . | . | 80 | 27 | 28
Cc1cc(C(=O)CSc2nnc(-c3ccccc3)n2-c2ccccc2)c(C)n1-c1ncn[nH]1 | . | . | . | . | . | / | / | /
COC(=O)[C@]12C[C@H](CC(=O)NCc3ccc(OC)c(OC)c3)C(=O)N(Cc3ccco3)C1=C[C@H](C(C)C)O[C@@H]2C1CC1 | / | / | . | / | / | / | / | /
Cc1sc(NC(=O)CSc2nnc(C(C)C)n2C)c(C#N)c1C | 56 | . | . | . | . | . | . | .
CC1CCN(Cc2c(C(=O)N/N=C/c3ccccc3O)nnn2-c2nonc2N)CC1 | . | . | . | . | . | 62.2 | . | 27.0
Cn1c(=O)c2c(nc(CN3CCc4ccccc4C3)n2CC(=O)c2ccccc2)n(C)c1=O | . | . | . | . | . | / | / | /
Cc1cc(NC(=O)C2CCN(S(=O)(=O)Cc3ccccc3)CC2)ccc1-n1cnnn1 | 60 | . | . | . | . | . | . | .
Cc1ccc(C(=O)N2CCN(c3ncc(C(F)(F)F)cc3Cl)CC2)s1 | 58 | . | . | . | . | . | . | .
Cc1ccc(NC(=S)N(CCCN2CCCC2)Cc2cccn2Cc2ccc(Cl)cc2)cc1Cl | 61 | . | . | . | . | . | . | .
